Each structure is given as a SMILES string. About 320 (3.2%) of roughly 10,000 compounds were called active. The list comes from a sample in which actives are over-represented; it also holds similar structures and randomly drawn compounds. A number with no mark means an inactive call. Cut-off read from the data, not from the text of the source: active = CPE inhibition mostly above about 9.1% (no sharp cut-off); inactive = mostly below about 7.2%.

This experiment in a line: antivirals protecting cells from dengue CPE – CPE readout, HTS (AID 540333). The conditions noted are these: Dengue virus CPE inhibition in host cells, at 20 µM; active compounds read high.
In the case of `CC(=O)c1c(C)[nH]c(C(=O)Nc2nc(-c3ccc(-c4ccccc4)cc3)cs2)c1C`, the CPE inhibition is 4.52%. To `COc1cccc(N2C(C(C)=O)=NN(c3ccccc3)C2c2ccc(N3CCOCC3)cc2)c1` (stereo not drawn) belongs 2.42%; to `CCOc1cc(/C=C2\NC(=S)N(c3c(C)n(C)n(-c4ccccc4)c3=O)C2=O)ccc1O`, 0.065%. Next, `CCC[C@@H](NS(=O)(=O)c1ccc(C)cc1)C(=O)Oc1ccc2c3c(c(=O)oc2c1)CCC3`: “inactive”.

For the molecule `COc1cc(C#Cc2c(C=O)n(C)c3ccccc23)cc(OC)c1`, the CPE inhibition is 8.36% (active). In the case of `CC(C)NC(=S)NC(=O)c1ccc(-c2ccccc2)cc1`, the CPE inhibition is 0.805%. In the case of `CC(Sc1nc(-c2ccccc2)cc(C(F)(F)F)n1)C(=O)Nc1ccc2c(c1)OCO2` (stereo not drawn), the CPE inhibition was 3%. On to `NNC(=O)c1ccc(COc2cccc3ccccc23)cc1`, for which the CPE inhibition was 0.845%. To `CC(C)CCNC(=O)c1onc(CSc2ccccn2)c1C(=O)NCCC(C)C` belongs 25.9% (active); to `COc1ccc(C(=O)N[C@H](C(=O)OCC(=O)NC(=O)c2cccn2C)C(C)C)cc1`, “inactive”. Take `CCCCNC(=O)c1onc(CSc2ccccn2)c1C(=O)NCCCC`: the CPE inhibition is 1.85%.

As for `O=C1[C@H]2[C@@H](c3ccc(Cl)cc3)N3C(=O)N(c4cccc(Cl)c4)C(=O)[C@@]3(Cc3ccccc3)[C@H]2C(=O)N1C1CCCCC1`, the CPE inhibition was 15.5% (active).

As to `CCOc1ccc(NC(=O)CNC(=O)COc2ccccc2)cc1`, the CPE inhibition is 0.38%. Regarding `CCOC(=O)C1=C(Nc2ccccc2)CC(C)(O)C(C(=O)OCC)C1c1ccc(Cl)cc1` (stereo not drawn), the CPE inhibition is 26.4% (active). Take `COC(=O)c1ccccc1NC(=S)N(Cc1ccc2c(c1)OCO2)Cc1cc2cc(C)ccc2[nH]c1=O`: the CPE inhibition was 21.6% (active). Take `CN(CC(=O)Nc1ccc(F)cc1)c1ccc(S(=O)(=O)N2CCCCC2)cc1[N+](=O)[O-]`: the CPE inhibition was 2.78%. Regarding `CN(C(=O)COC(=O)c1cc(-c2ccccc2Cl)nc2ccccc12)C1CCS(=O)(=O)C1` (stereo not drawn), the CPE inhibition entry was “inactive”. Regarding `CSCCC(NC(=O)c1ccc(Cl)cc1)C(=O)OCC(=O)Nc1cc(Cl)ccc1C` (stereo not drawn), the CPE inhibition was 0.1%. Turning to `CCNC(=O)c1cc(Cl)ccc1OC`, the CPE inhibition is 0.845%. Turning to `CCOC(=O)[C@H]1[C@H]2COc3ccccc3[C@@H]2N2C(=O)c3cc(C)ccc3NC(=O)[C@@]12C`, the CPE inhibition is 0.17%. Next, `Cc1ccc(OCC(=O)Nc2cccc(S(=O)(=O)N3CCCCC3)c2)c([N+](=O)[O-])n1`: 0.73%. With `O=S(=O)(NC1CCCCC1Oc1ccccc1)c1ccccc1` (stereo not drawn), the CPE inhibition was 3.28%. As to `CCC(=O)c1ccc(-c2ccccc2)cc1`, the CPE inhibition entry was “inactive”. Take `CC(=O)Oc1ccc(N(C(C)=O)S(=O)(=O)c2cc([N+](=O)[O-])ccc2C)cc1`: the CPE inhibition result is “inactive”.

Consider `Cc1ccc(NC(=O)CC(C(=O)O)c2ccccc2)cc1` (stereo not drawn), for which the CPE inhibition result was “inactive”. Next, `S=C(c1ccc(-c2ccccc2Cl)o1)N1CCCCC1`: 2.92%; `S=C(NCCN1CCOCC1)Nc1ccccc1Cl`: “inactive”; `CC1=CC(C)(C)N(C(=O)CSc2nnc(N)s2)c2ccccc21`: 0.04%. Take `CC(C)[C@H](NC(=O)c1ccccc1)C(=O)OCC(=O)N1CCCCCC1`: the CPE inhibition is 1.74%. Consider `Cc1ccc(COc2cccc3c2CCN(Cc2ccc(F)cc2)C3=O)cc1`, for which the CPE inhibition was 23% (active). To `Cc1ccc(OCCSCc2nnc(NC(=O)Nc3cccc(Cl)c3)s2)cc1` belongs 5.79%. Consider `O=C([O-])c1ccc(-[n+]2c(-c3ccccc3)cc(-c3ccccc3)cc2-c2ccccc2)cc1`, for which the CPE inhibition was 10.2% (active). On to `Nc1nccnc1C(=O)OCC(=O)Nc1cccc(S(=O)(=O)N2CCCCC2)c1`, for which the CPE inhibition result is “inactive”. For the molecule `CC(CCc1ccccc1)NC(=O)Cc1ccccc1` (stereo not drawn), the CPE inhibition entry is “inactive”. Next, `CCOc1ccccc1NC(=S)NNS(=O)(=O)c1c(C)cc(C)cc1C`: “inactive”; `Cc1ccc2nc(-c3cccc(NS(C)(=O)=O)c3)cc(-c3ccccc3)c2c1`: 24.6% (active); `CCOc1ccccc1NC(=O)c1cc(C(=O)c2cc(OC)ccc2O)coc1=N`: “inactive”. In the case of `O=C1S/C(=C\c2ccccc2)C(=O)N1CC(O)Cn1c2ccccc2c2ccccc21` (stereo not drawn), the CPE inhibition entry was “inactive”. Next, `N#Cc1ccc(C23CC4(C2)[C@H](CN(P(=O)(c2ccccc2)c2ccccc2)[C@@H]4c2ccccc2)C3c2ccc(Cl)nc2)cc1` (stereo partly drawn): 18.1% (active); `Cc1ccc(C(=O)c2ccccc2C(=O)OCC(=O)NCCc2ccccc2)cc1`: 1.41%. Turning to `CN(Cc1cccc(Cl)c1Cl)C(=O)c1ccc(NC(=O)CC#N)cc1`, the CPE inhibition result is “inactive”. Regarding `Cc1cc(C)c(S(=O)(=O)Nc2ccccc2-c2ccccc2)c(C)c1`, the CPE inhibition is 20.4% (active).

For `CN(C)/N=C/c1ccc(Sc2ccc([N+](=O)[O-])cc2[N+](=O)[O-])o1`, the CPE inhibition was 2.35%. Take `CCOP(=O)(OCC)C(NC(=O)Nc1ccccc1)C(N)=O` (stereo not drawn): the CPE inhibition was 1.93%. For the molecule `Cc1cccc(NCCC#N)c1`, the CPE inhibition result was “inactive”.

As for `O=C(N/N=C/c1cc(Cl)cc([N+](=O)[O-])c1O)NC12CC3CC(CC(C3)C1)C2`, the CPE inhibition was 15.6% (active).

As to `CN(CC(=O)Nc1ccc(C#N)cc1)CC(=O)Nc1ccc(N2CCOCC2)cc1`, the CPE inhibition is 0.525%. With `O=C(NC(=S)N1CCN(c2ccc([N+](=O)[O-])cc2)CC1)c1ccccc1F`, the CPE inhibition is 1.42%. As to `Cc1ccc(CNC(=O)c2ccc3c(c2)S(=O)(=O)c2ccccc2C3=O)o1`, the CPE inhibition result is “inactive”. Next, `Cc1cc(C)nc(Sc2ccc([N+](=O)[O-])cc2[N+](=O)[O-])n1`: 14.6% (active). Take `COc1ccc2c(c1)C(=O)N1[C@H]3c4cc(OC)ccc4OC[C@@H]3[C@H](c3ccccc3)[C@]1(C)C(=O)N2`: the CPE inhibition was 7.37%.

As for `COc1ccc(-n2c(SCc3ccc([N+](=O)[O-])cc3)nnc2-c2ccc(C)cc2)cc1`, the CPE inhibition is 11.5%.

Take `Cn1c(SCC(=O)N2c3ccccc3Sc3ccccc32)nc2ccccc21`: the CPE inhibition is 10.5%.

Consider `CCOC(=O)N1CCN(CC(O)COc2ccc(C)cc2C(C)(C)C)CC1` (stereo not drawn), for which the CPE inhibition is 2.44%. Consider `COC(=O)N(NC(=O)C(O)(c1ccccc1)c1ccccc1)c1ccc(C)cc1`, for which the CPE inhibition is 61.4% (active). Turning to `COc1ccccc1-c1coc2cc(OCC(=O)OCc3ccccc3)ccc2c1=O`, the CPE inhibition entry was “inactive”. To `COC(=O)c1c(NC(=O)CC2Sc3ccc(C(F)(F)F)cc3NC2=O)sc(C)c1C` (stereo not drawn) belongs 0.71%. For the molecule `COc1ccc(N(C(=O)CSCC(=O)Nc2cc(C)on2)C(C(=O)NC2CCCCC2)c2ccc(O)c(O)c2)cc1` (stereo not drawn), the CPE inhibition result is “inactive”.
